Measured values: PubChem BioAssay (NCI)
About 79,000 compounds went through this panel and 15% of them were active in at least one assay; those are over-represented in the sample as a whole. A number with no mark means an inactive call. Active and inactive are the calls of the source. Cut-off read from the data, not from the text of the source: active = growth inhibition above about 70%; inactive = the rest.

Assay: NCI Yeast Anticancer Drug Screen. Data for the rad50 strain (AID 155);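 note: 0% = growth of vehicle-only cultures of the same strain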
Conditions: S. cerevisiae rad50 strain growth inhibition; at 5.0 µM (retest, dose inferred, filed as 0.5); active compounds read high
Summary of the method: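 Growth of the mutant yeast was measured after compound exposure and referenced to vehicle-treated cultures.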

Compound	growth inhibition
CCN(CC)CCOC(=O)C1CCCCC1C(=O)C1CCCCC1 (stereo not given)	-3%
O=c1c2cc(Br)ccc2ncn1COCc1ccccc1	21%
C=C1C(=O)OC2C1CCC(=C)C1CC(O)C(=C)C12 (stereo not given)	3%
CCC(CC)=NNc1ccc([N+](=O)[O-])cc1	7%
CCN(CC)CCNc1ccc(C)c2oc3ccc(O)cc3c(=O)c12	39%
CCOC(=O)C[P+](c1ccc(C)cc1)(c1ccc(C)cc1)c1ccc(C)cc1	39%
Cc1ccc(C)c(C(=O)/C=C/C(=O)O)c1	29%
CCCC/C=C(/CCCCOCOCCOC)[Si](C)(C)C	-1%
C=C1C2Oc3ccccc3C1N(c1ccccc1)O2 (stereo not given)	9%
NC(=O)N/N=C1/CC2CCCCC2c2ccccc21 (stereo not given)	12%
CC(CCN)(CCN)[N+](=O)[O-]	16%
COC(=O)/C=C(\NC1CC(OC2C[C@](O)(C(C)=O)Cc3c(O)c4c(c(O)c32)C(=O)c2c(OC)cccc2C4=O)OC(C)C1O)C(=O)OC (stereo not given in full)	25%
CCOc1ccc(N=Nc2ccccc2)cc1	-11%
O=C(CNS(=O)(=O)Cc1ccccc1)NCC(=O)NNc1ccccc1	12%
CC1(C)c2ccccc2Cc2cc3ccccc3nc21	0%
CC(=O)Nc1ccc(C(C)(C)c2ccc(C)cc2)cc1	0%
CC[C@]1(O)C[C@H]2[C@@H]3CCc4cc(OC)ccc4[C@H]3CC[C@]2(C)[C@H]1O	-3%
CCCCSc1nc2c([nH]1)c(=S)n(C)c(=S)n2C	2%
CN(Cc1cc(C(C)(C)C)cc(Br)c1O)Cc1cc(C(C)(C)C)cc(Br)c1O	2%
Oc1cc2c(cc1C(c1ccc(F)cc1)N1CCCCC1)OCO2 (stereo not given)	-1%

Compound	growth inhibition
CCCCCCCN(CCCCCCC)CC(O)Cc1cc2c(c3ccccc13)CCCC2 (stereo not given)	6%
Cc1c2ccncc2c(C)c2c1sc1ccccc12	83% (active)
c1ccc2c(c1)OCC(CNCCNCC1COc3ccccc3O1)O2 (stereo not given)	51%
CC(C)(C)c1ccc(Sc2ncnc3ccccc23)cc1	4%
C(#Cc1ccccc1)Sc1ccccc1	6%
CCOC(=O)NC(NNc1ccc([N+](=O)[O-])cc1[N+](=O)[O-])(C(F)(F)F)C(F)(F)F	1%
O=C1/C(=C/c2cccc(O)c2)COc2ccccc21	21%
CNC1=C2NC(=O)/C(C)=C\C=C\C(C)C(O)C(C)C(O)C(C)C(OC(C)=O)C(C)C(OC)/C=C/OC3(C)Oc4c(C)c(O)c(c(c4C3=O)C1=O)C2=O (stereo not given)	-6%
COc1ccc(Cc2c(-c3ccc(C)cc3)n[nH]c(=O)c2C2C(=O)N(c3ccccc3)N=C2c2ccccc2)cc1 (stereo not given)	98% (active)
Cc1ccc(Cc2n[nH]c(=O)n2N2C(=O)c3ccccc3C2=O)cc1	18%
COc1cc2c(c(C3C(=O)N(C)c4ccc(Br)cc43)c1OC)OCO2 (stereo not given)	3%
CCCCCCCCC1N(C)CCCN1C	-76%
C1=Cc2ccccc2/C1=C/c1ccccc1	-1%
COC(=O)c1ccc2ccccc2c1C(=O)c1ccc(F)cc1	-1%
CCNC(=S)N/N=C(/C)c1cccc(/C(C)=N\NC(=S)NCC)n1	1%
c1ccc2c(c1)ccc1ncccc12	8%
Cc1nc(N)nn1C	-1%
COC(=O)C1=C(C)NC(C)=C(C(=O)OC)C1c1ccc(NCc2ccccc2)c([N+](=O)[O-])c1	4%
CCc1ccccc1NC(=O)C(C#N)C1=C(Cl)C(=O)c2ccccc2C1=O (stereo not given)	53%
O=C(O)c1ccc2ccccc2c1C(=O)c1cccc2ccccc12	12%

Same assay, conditions: S. cerevisiae rad50 strain growth inhibition; at 50.0 µM (retest, dose inferred, filed as 5.0); active compounds read high

Compound	growth inhibition
CCN(CC)CCOC(=O)C1CCCCC1C(=O)C1CCCCC1 (stereo not given)	3%
O=c1c2cc(Br)ccc2ncn1COCc1ccccc1	20%
C=C1C(=O)OC2C1CCC(=C)C1CC(O)C(=C)C12 (stereo not given)	44%
CCC(CC)=NNc1ccc([N+](=O)[O-])cc1	96% (active)
CCN(CC)CCNc1ccc(C)c2oc3ccc(O)cc3c(=O)c12	96% (active)
CCOC(=O)C[P+](c1ccc(C)cc1)(c1ccc(C)cc1)c1ccc(C)cc1	96% (active)
Cc1ccc(C)c(C(=O)/C=C/C(=O)O)c1	100% (active)
CCCC/C=C(/CCCCOCOCCOC)[Si](C)(C)C	-1%
C=C1C2Oc3ccccc3C1N(c1ccccc1)O2 (stereo not given)	23%
NC(=O)N/N=C1/CC2CCCCC2c2ccccc21 (stereo not given)	92% (active)
CC(CCN)(CCN)[N+](=O)[O-]	18%
COC(=O)/C=C(\NC1CC(OC2C[C@](O)(C(C)=O)Cc3c(O)c4c(c(O)c32)C(=O)c2c(OC)cccc2C4=O)OC(C)C1O)C(=O)OC (stereo not given in full)	97% (active)
CCOc1ccc(N=Nc2ccccc2)cc1	-58%
O=C(CNS(=O)(=O)Cc1ccccc1)NCC(=O)NNc1ccccc1	55%
CC1(C)c2ccccc2Cc2cc3ccccc3nc21	98% (active)
CC(=O)Nc1ccc(C(C)(C)c2ccc(C)cc2)cc1	95% (active)
CC[C@]1(O)C[C@H]2[C@@H]3CCc4cc(OC)ccc4[C@H]3CC[C@]2(C)[C@H]1O	98% (active)
CCCCSc1nc2c([nH]1)c(=S)n(C)c(=S)n2C	80% (active)
CN(Cc1cc(C(C)(C)C)cc(Br)c1O)Cc1cc(C(C)(C)C)cc(Br)c1O	24%
Oc1cc2c(cc1C(c1ccc(F)cc1)N1CCCCC1)OCO2 (stereo not given)	76% (active)

Compound	growth inhibition
CCCCCCCN(CCCCCCC)CC(O)Cc1cc2c(c3ccccc13)CCCC2 (stereo not given)	97% (active)
Cc1c2ccncc2c(C)c2c1sc1ccccc12	94% (active)
c1ccc2c(c1)OCC(CNCCNCC1COc3ccccc3O1)O2 (stereo not given)	69%
CC(C)(C)c1ccc(Sc2ncnc3ccccc23)cc1	78% (active)
C(#Cc1ccccc1)Sc1ccccc1	4%
CCOC(=O)NC(NNc1ccc([N+](=O)[O-])cc1[N+](=O)[O-])(C(F)(F)F)C(F)(F)F	99% (active)
O=C1/C(=C/c2cccc(O)c2)COc2ccccc21	95% (active)
CNC1=C2NC(=O)/C(C)=C\C=C\C(C)C(O)C(C)C(O)C(C)C(OC(C)=O)C(C)C(OC)/C=C/OC3(C)Oc4c(C)c(O)c(c(c4C3=O)C1=O)C2=O (stereo not given)	56%
COc1ccc(Cc2c(-c3ccc(C)cc3)n[nH]c(=O)c2C2C(=O)N(c3ccccc3)N=C2c2ccccc2)cc1 (stereo not given)	95% (active)
Cc1ccc(Cc2n[nH]c(=O)n2N2C(=O)c3ccccc3C2=O)cc1	16%
COc1cc2c(c(C3C(=O)N(C)c4ccc(Br)cc43)c1OC)OCO2 (stereo not given)	3%
CCCCCCCCC1N(C)CCCN1C	97% (active)
C1=Cc2ccccc2/C1=C/c1ccccc1	93% (active)
COC(=O)c1ccc2ccccc2c1C(=O)c1ccc(F)cc1	94% (active)
CCNC(=S)N/N=C(/C)c1cccc(/C(C)=N\NC(=S)NCC)n1	12%
c1ccc2c(c1)ccc1ncccc12	70% (active)
Cc1nc(N)nn1C	10%
COC(=O)C1=C(C)NC(C)=C(C(=O)OC)C1c1ccc(NCc2ccccc2)c([N+](=O)[O-])c1	59%
CCc1ccccc1NC(=O)C(C#N)C1=C(Cl)C(=O)c2ccccc2C1=O (stereo not given)	98% (active)
O=C(O)c1ccc2ccccc2c1C(=O)c1cccc2ccccc12	12%
